Results from PubChem BioAssay (Tox21).
Results filed as inconclusive are left out. The source made the active and inactive calls. Unless noted, the call rests on the fitted dose curve; in most records, active means well fitted curve in the direction sought with a large enough effect in the repeat runs; inconclusive means weak or mixed curves; inactive means no such curve, though single readings can be large; an effect the other way counts as inactive or inconclusive.

Assays:
[1] = A CellTox Green Cytotoxicity Assay to monitor cytotoxicity in HEK293 cells - 32 hour (AID 1224881); further: nearly all actives have a fitted effect of over 40% in size
Outline: (§1)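 Tox21 screen in HEK293: membrane-impermeant cyanine dye fluoresces on binding dead-cell DNA; compound pinned 5 h post-seeding, plates held at 37 C, signal read repeatedly through 40 h.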

[2] = A CellTox Green Cytotoxicity Assay to monitor cytotoxicity in HepG2 cells - 0 hour (AID 1224882); further: nearly all actives have a fitted effect of over 35% in size
Outline: (§2)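 Measurements at 0, 8, 16, 24, 32 and 40 h of treatment captured CellTox Green fluorescence in HepG2 cells that had been co-plated with reagent and preincubated 5 h at 37 C/5% CO2.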

[3] = A CellTox Green Cytotoxicity Assay to monitor cytotoxicity in HepG2 cells - 32 hour (AID 1224883); further: nearly all actives have a fitted effect of over 50% in size
Outline: as §2

[4] = A CellTox Green Cytotoxicity Assay to monitor cytotoxicity in HEK293 cells - 8 hour (AID 1224884); further: nearly all actives have a fitted effect of over 35% in size
Outline: as §1

[5] = qHTS RealTime-Glo MT Cell Viability Assay in HepG2 cells - 16 hour (AID 1224885); further: nearly all actives have a fitted effect of over 50% in size
Outline: (§3)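 HepG2 cells (600/well) were dispensed with RealTime-Glo reagents, incubated 5 h at 37 °C, then treated with compounds in DMSO for up to 40 h. Nonlytic NanoLuc luminescence reflecting viable cells was read at each stated time point.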

[6] = qHTS RealTime-Glo MT Cell Viability Assay in HEK293 cells - 8 hour (AID 1224887); further: top concentration of the series differs between compounds; nearly all actives have a fitted effect of over 50% in size
Outline: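 HEK293 + NanoLuc + prosubstrate, 600 cells/well; 5 h, 37 C/5% CO2; compound 23 nL in DMSO by pintool; 37 C; luminescence read at 0, 8, 16, 24, 32 and 40 h time points.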

[7] = A CellTox Green Cytotoxicity Assay to monitor cytotoxicity in HEK293 cells - 16 hour (AID 1224888); further: nearly all actives have a fitted effect of over 35% in size
Outline: as §1

[8] = qHTS RealTime-Glo MT Cell Viability Assay in HepG2 cells - 0 hour (AID 1224889); further: nearly all actives have a fitted effect of over 50% in size
Outline: as §3

[9] = A CellTox Green Cytotoxicity Assay to monitor cytotoxicity in HepG2 cells - 8 hour (AID 1224890); further: nearly all actives have a fitted effect of over 45% in size
Outline: as §2

[10] = qHTS assay to identify small molecule antagonists of the estrogen receptor alpha (ER-alpha) signaling pathway using the BG1 cell line in the presence of 0.1 nM 17-beta-estradiol - cell viability counter screen (AID 1259241); further: nearly all actives have a fitted effect of over 40% in size
Outline: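 Estradiol-stimulated (0.1 nM) VM7Luc4E2 cells exposed to compounds 22 hr; viability measured by fluorescence of cleaved CellTiter-Fluor substrate after 30 min.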

[11] = qHTS assay to identify small molecule antagonists of the androgen receptor (AR) signaling pathway using the MDA cell line in the presence of 0.5 nM R1881 - cell viability counter screen (AID 1259242); further: nearly all actives have a fitted effect of over 45% in size
Outline: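 Concentration-response screen of compounds for toxicity in MDA-kb2 reporter cells: 16 hr at 37C with 0.5 nM R1881, endpoint live-cell protease fluorescence measured in the reporter wells.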

[12] = biological target: Estrogen receptor (Homo sapiens) (UniProt P03372); experiment: qHTS assay to identify small molecule antagonists of the estrogen receptor alpha (ER-alpha) signaling pathway using the BG1 cell line in the presence of 0.1 nM 17-beta-estradiol (AID 1259244); further: nearly all actives have a fitted effect of over 50% in size
Estrogen receptor (Homo sapiens), sequence (P03372 whole entry, looked up): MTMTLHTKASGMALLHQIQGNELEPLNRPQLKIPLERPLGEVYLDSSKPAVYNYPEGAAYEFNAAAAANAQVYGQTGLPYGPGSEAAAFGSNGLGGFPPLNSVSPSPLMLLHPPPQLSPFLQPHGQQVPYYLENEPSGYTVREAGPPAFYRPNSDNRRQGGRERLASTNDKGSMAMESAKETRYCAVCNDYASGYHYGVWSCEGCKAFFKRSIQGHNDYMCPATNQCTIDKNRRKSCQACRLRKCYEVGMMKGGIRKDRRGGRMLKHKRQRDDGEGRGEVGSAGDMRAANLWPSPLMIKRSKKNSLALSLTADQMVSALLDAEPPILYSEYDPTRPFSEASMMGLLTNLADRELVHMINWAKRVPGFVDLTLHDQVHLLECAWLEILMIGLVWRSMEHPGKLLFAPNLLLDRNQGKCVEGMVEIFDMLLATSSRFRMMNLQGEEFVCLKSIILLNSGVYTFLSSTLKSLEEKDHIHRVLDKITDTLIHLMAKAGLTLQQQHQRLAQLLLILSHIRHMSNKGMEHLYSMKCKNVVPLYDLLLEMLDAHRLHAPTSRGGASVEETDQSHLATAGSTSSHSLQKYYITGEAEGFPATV
Outline: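 Compounds were tested against 0.1 nM (final) 17beta-estradiol in VM7Luc4E2 cells, which express full-length ER-alpha and an ERE-luciferase reporter; luminescence was recorded following 22 h exposure.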

[13] = qHTS assay to identify small molecule HDAC inhibitors (AID 1259364);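 further: wild-type HCT-116 cells with endogenous class I/II HDAC activity; top concentration of the series differs between compounds; nearly all actives have a fitted effect of over 45% in size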
Outline: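 Screening used wild-type human colon HCT-116 cells incubated overnight, dosed with compounds for 2 hours, and assayed with a homogeneous luminogenic HDAC I/II reagent for 30 minutes at room temperature.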

[14] = qHTS assay to identify small molecule HDAC inhibitors - cell viability counter screen (AID 1259365)
Outline: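 After overnight seeding at 1,500 cells per well, wild-type HCT-116 cultures took up compounds in DMSO for 2hr at 37 C. Viable cell content came from luminescence with CellTiter-Glo.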

[15] = qHTS assay to identify small molecule agonists of the sonic hedgehog signaling (Shh) pathway - cell viability counter screen (AID 1259366); further: nearly all actives have a fitted effect of over 50% in size
Outline: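 Same-well cytotoxicity read. Gli1-Luc reporter 3T3 cells; compounds 24hr, 37C/5% CO2; CellTiter-Fluor fluorescence.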

[16] = qHTS assay to identify small molecule agonists of the sonic hedgehog signaling (Shh) pathway (AID 1259368; calls by dose curve;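 further: NIH/3T3-derived 3T3Gli1-Luc cells carrying a stable Gli1-driven firefly luciferase reporter; series mostly up to about 92 µM; nearly all actives have a fitted effect of over 15% in size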)
Outline: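 Hedgehog pathway agonism scored by increased firefly luciferase luminescence in 3T3Gli1-Luc cells treated 24 hr at 37 C; detection used a 30 min room-temperature reagent incubation.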

[17] = qHTS assay to identify small molecule phospholipidosis (PLD) inducers (AID 1259344; active means well fitted curve in the direction sought with a large enough effect; an effect the other way counts as inactive or inconclusive)
Outline: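 Image-based: LipidTOX Red pit count/intensity per well and per cell; HepG2, 24 h compound at 37 C, PFA fixation, Hoechst counterstain.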

[18] = qHTS assay to identify small molecule antagonists of the sonic hedgehog signaling (Shh) pathway - cell viability counter screen (AID 1259367); further: nearly all actives have a fitted effect of over 55% in size
Outline: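 Tox21 library chemicals were tested on a Gli1-Luc NIH/3T3 clone (2,000 cells/well) stimulated by conditioned medium; viability was quantified as fluorescence from CellTiter-Fluor reagent added at 23 hr.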

[19] = qHTS RealTime-Glo MT Cell Viability Assay in HEK293 cells - 24 hour (AID 1224886)
Outline: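 HEK293 cells seeded with NanoLuc/prosubstrate reagent, rested 5 h at 37 C, then dosed and kept at 37 C up to 40 h. Nonlytic real-time luminescence from viable cells read at 0, 8, 16, 24, 32 and 40 h.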

[20] = biological target: Androgen receptor (Homo sapiens) (UniProt P10275); experiment: qHTS assay to identify small molecule antagonists of the androgen receptor (AR) signaling pathway using the MDA cell line in the presence of 0.5 nM R1881 (AID 1259243); further: nearly all actives have a fitted effect of over 50% in size
Androgen receptor (Homo sapiens), sequence (P10275 whole entry, looked up): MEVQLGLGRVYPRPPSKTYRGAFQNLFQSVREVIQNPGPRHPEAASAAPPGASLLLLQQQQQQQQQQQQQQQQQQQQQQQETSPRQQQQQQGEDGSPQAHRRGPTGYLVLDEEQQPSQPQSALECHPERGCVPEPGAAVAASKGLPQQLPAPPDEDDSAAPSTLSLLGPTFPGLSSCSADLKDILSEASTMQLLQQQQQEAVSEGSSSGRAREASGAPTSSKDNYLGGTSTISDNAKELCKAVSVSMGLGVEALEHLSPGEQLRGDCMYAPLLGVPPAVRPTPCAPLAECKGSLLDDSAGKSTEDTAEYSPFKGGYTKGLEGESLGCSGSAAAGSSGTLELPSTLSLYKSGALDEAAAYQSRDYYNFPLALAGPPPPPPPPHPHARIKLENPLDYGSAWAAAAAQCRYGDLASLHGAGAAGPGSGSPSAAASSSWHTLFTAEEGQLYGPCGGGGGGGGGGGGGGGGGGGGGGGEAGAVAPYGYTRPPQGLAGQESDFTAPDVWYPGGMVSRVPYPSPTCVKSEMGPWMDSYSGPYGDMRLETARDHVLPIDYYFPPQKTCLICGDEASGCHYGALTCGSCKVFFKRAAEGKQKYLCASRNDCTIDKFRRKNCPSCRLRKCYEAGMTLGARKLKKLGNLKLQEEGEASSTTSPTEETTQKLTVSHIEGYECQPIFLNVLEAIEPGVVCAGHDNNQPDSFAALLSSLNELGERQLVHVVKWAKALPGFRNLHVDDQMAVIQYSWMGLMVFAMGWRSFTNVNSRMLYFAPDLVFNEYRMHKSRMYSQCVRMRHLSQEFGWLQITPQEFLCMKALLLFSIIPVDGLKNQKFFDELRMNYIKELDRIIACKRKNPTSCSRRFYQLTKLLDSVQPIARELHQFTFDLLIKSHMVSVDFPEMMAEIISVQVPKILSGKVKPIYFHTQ
Outline: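 With R1881 held at 0.5 nM (final), compound effects on MMTV-luciferase expression in MDA-kb2 cells were scored by luminescence after a 16 hr, 37C incubation.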

Measured: Potency

CC(C)c1ccc2ncccc2c1
not listed: [17] | [18] | [19] | [20]
inactive: all other assays above

CC(C)(C)C(=O)Oc1ccc(S(=O)(=O)Nc2ccccc2C(=O)NCC(=O)O)cc1
not listed: [19] | [20]
inactive: all other assays above

CC(=O)Nc1ccc(OCC(O)CNC(C)C)cc1 (stereo unspecified)
not listed: [6] | [12] | [18] | [20]
inactive: all other assays above

O=C(O)c1cn(C2CC2)c2cc(N3CCNCC3)c(F)cc2c1=O
not listed: [5] | [20]
inactive: all other assays above

NC(CCC(=O)O)C(=O)O (stereo unspecified)
not listed: [8] | [10] | [17] | [18] | [20]
inactive: all other assays above

C=C(C)C(=O)OCC(O)CO (stereo unspecified)
not listed: [10] | [12] | [17] | [19]
inactive: all other assays above

NC(=O)NC1N=C([O][Al])NC1=O (stereo unspecified)
not listed: [5] | [12] | [17] | [18]
inactive: all other assays above

COCCOCC(OC)OC
not listed: [5] | [17] | [20]
inactive: all other assays above

O=S(=O)(O)c1cccc2c(S(=O)(=O)O)cccc12
not listed: [7] | [12] | [17] | [19] | [20]
inactive: all other assays above

CC(C)(CCC(=O)O)C(=O)O
not listed: [10] | [17] | [19] | [20]
inactive: all other assays above

OCCc1ccccn1
not listed: [5] | [8] | [12] | [17] | [20]
inactive: all other assays above

CC(=O)Oc1cccc(C)c1
not listed: [5] | [10] | [19] | [20]
inactive: all other assays above

CCOC(=O)COC(=O)c1ccccc1C(=O)OCC
not listed: [5] | [14] | [17] | [20]
inactive: all other assays above

CO/N=C(\C(=O)N[C@@H]1C(=O)N2C(C(=O)O)=C(CSc3nc(=O)c(O)nn3C)CS[C@H]12)c1csc(N)n1
not listed: [5] | [18] | [19] | [20]
inactive: all other assays above

CC(C)(C)c1ccc(-c2ccc(C(C)(C)C)cc2)cc1
not listed: [4] | [17]
inactive: all other assays above

CCCCCCC1CCC(=O)O1 (stereo unspecified)
not listed: [5] | [17] | [20]
inactive: all other assays above
